{"source": "paper PMC9911399", "about": "“Two distinct binding modes provide the RNA-binding protein RbFox with extraordinary sequence specificity”", "binders": {"B1": {"name": "GCACGUU (DNA:RNA)", "RNA": "GGGAGACCGGAAUUCAGAUUGUCCGCACGUUUUAAAUCCCGUCGUAGCCACCA", "DNA 1": "CAATCTGAATTCCGGTCTCCC", "DNA 2": "TGGTGGCTACGACGGGATT"}, "B2": {"name": "GUUAAGG (DNA:RNA)", "RNA": "B1 RNA with C26U, A27U, C28A, G29A, U30G, U31G", "DNA 1": "CAATCTGAATTCCGGTCTCCC", "DNA 2": "TGGTGGCTACGACGGGATT"}, "B3": {"name": "UGUACAC (DNA:RNA)", "RNA": "GGGAGACCGGAAUUCAGAUUGUCCUGUACACUUAAAUCCCGUCGUAGCCACCA", "DNA 1": "CAATCTGAATTCCGGTCTCCC", "DNA 2": "TGGTGGCTACGACGGGATT"}, "B4": {"name": "GUCUCAC (DNA:RNA)", "RNA": "B3 RNA with U25G, G26U, U27C, A28U", "DNA 1": "CAATCTGAATTCCGGTCTCCC", "DNA 2": "TGGTGGCTACGACGGGATT"}, "B5": {"name": "GGGUCUA (DNA:RNA)", "RNA": "B1 RNA with C26G, A27G, C28U, G29C, U31A", "DNA 1": "CAATCTGAATTCCGGTCTCCC", "DNA 2": "TGGTGGCTACGACGGGATT"}, "B6": {"name": "UAACUCU (DNA:RNA)", "RNA": "B1 RNA with G25U, C26A, G29U, U30C", "DNA 1": "CAATCTGAATTCCGGTCTCCC", "DNA 2": "TGGTGGCTACGACGGGATT"}, "B7": {"name": "UCUGACU (DNA:RNA)", "RNA": "B1 RNA with G25U, A27U, C28G, G29A, U30C", "DNA 1": "CAATCTGAATTCCGGTCTCCC", "DNA 2": "TGGTGGCTACGACGGGATT"}, "B8": {"name": "AACCUGA (DNA:RNA)", "RNA": "B1 RNA with G25A, C26A, A27C, G29U, U30G, U31A", "DNA 1": "CAATCTGAATTCCGGTCTCCC", "DNA 2": "TGGTGGCTACGACGGGATT"}, "B9": {"name": "CAACUCG (DNA:RNA)", "RNA": "B1 RNA with G25C, C26A, G29U, U30C, U31G", "DNA 1": "CAATCTGAATTCCGGTCTCCC", "DNA 2": "TGGTGGCTACGACGGGATT"}, "B10": {"name": "UGUGUUC (DNA:RNA)", "RNA": "B3 RNA with A28G, C29U, A30U", "DNA 1": "CAATCTGAATTCCGGTCTCCC", "DNA 2": "TGGTGGCTACGACGGGATT"}, "B11": {"name": "CACUGAA (DNA:RNA)", "RNA": "B1 RNA with G25C, C26A, A27C, C28U, U30A, U31A", "DNA 1": "CAATCTGAATTCCGGTCTCCC", "DNA 2": "TGGTGGCTACGACGGGATT"}, "B12": {"name": "UUCCUUC (DNA:RNA)", "RNA": "B1 RNA with G25U, C26U, A27C, G29U, U31C", "DNA 1": "CAATCTGAATTCCGGTCTCCC", "DNA 2": "TGGTGGCTACGACGGGATT"}, "B13": {"name": "CGUAUGC (DNA:RNA)", "RNA": "B3 RNA with U25C, C29U, A30G", "DNA 1": "CAATCTGAATTCCGGTCTCCC", "DNA 2": "TGGTGGCTACGACGGGATT"}, "B14": {"name": "GGAUGCU (DNA:RNA)", "RNA": "B1 RNA with C26G, C28U, U30C", "DNA 1": "CAATCTGAATTCCGGTCTCCC", "DNA 2": "TGGTGGCTACGACGGGATT"}, "B15": {"name": "GUAUGCU (DNA:RNA)", "RNA": "B1 RNA with C26U, C28U, U30C", "DNA 1": "CAATCTGAATTCCGGTCTCCC", "DNA 2": "TGGTGGCTACGACGGGATT"}, "B16": {"name": "GGUAUGC (DNA:RNA)", "RNA": "B3 RNA with U25G, C29U, A30G", "DNA 1": "CAATCTGAATTCCGGTCTCCC", "DNA 2": "TGGTGGCTACGACGGGATT"}, "B17": {"name": "UUAUGCU (DNA:RNA)", "RNA": "B1 RNA with G25U, C26U, C28U, U30C", "DNA 1": "CAATCTGAATTCCGGTCTCCC", "DNA 2": "TGGTGGCTACGACGGGATT"}, "B18": {"name": "GUUAUGC (DNA:RNA)", "RNA": "B3 RNA with U25G, G26U, C29U, A30G", "DNA 1": "CAATCTGAATTCCGGTCTCCC", "DNA 2": "TGGTGGCTACGACGGGATT"}, "B19": {"name": "GAGCUUG (DNA:RNA)", "RNA": "B1 RNA with C26A, A27G, G29U, U31G", "DNA 1": "CAATCTGAATTCCGGTCTCCC", "DNA 2": "TGGTGGCTACGACGGGATT"}, "B20": {"name": "UGUGGCA (DNA:RNA)", "RNA": "B3 RNA with A28G, C29G, A30C, C31A", "DNA 1": "CAATCTGAATTCCGGTCTCCC", "DNA 2": "TGGTGGCTACGACGGGATT"}, "B21": {"name": "CUAUUUC (DNA:RNA)", "RNA": "B1 RNA with G25C, C26U, C28U, G29U, U31C", "DNA 1": "CAATCTGAATTCCGGTCTCCC", "DNA 2": "TGGTGGCTACGACGGGATT"}, "B22": {"name": "AGUCAAC (DNA:RNA)", "RNA": "B3 RNA with U25A, A28C, C29A", "DNA 1": "CAATCTGAATTCCGGTCTCCC", "DNA 2": "TGGTGGCTACGACGGGATT"}, "B23": {"name": "AAUGCAG (DNA:RNA)", "RNA": "B3 RNA with U25A, G26A, A28G, C31G", "DNA 1": "CAATCTGAATTCCGGTCTCCC", "DNA 2": "TGGTGGCTACGACGGGATT"}, "B24": {"name": "GUGCAUG (DNA:RNA)", "RNA": "B1 RNA with C26U, A27G, G29A, U31G", "DNA 1": "CAATCTGAATTCCGGTCTCCC", "DNA 2": "TGGTGGCTACGACGGGATT"}, "B25": {"name": "UUGCAGA (DNA:RNA)", "RNA": "B1 RNA with G25U, C26U, A27G, G29A, U30G, U31A", "DNA 1": "CAATCTGAATTCCGGTCTCCC", "DNA 2": "TGGTGGCTACGACGGGATT"}, "B26": {"name": "UUGCAUA (DNA:RNA)", "RNA": "B1 RNA with G25U, C26U, A27G, G29A, U31A", "DNA 1": "CAATCTGAATTCCGGTCTCCC", "DNA 2": "TGGTGGCTACGACGGGATT"}, "B27": {"name": "UUGCAUG (DNA:RNA)", "RNA": "B1 RNA with G25U, C26U, A27G, G29A, U31G", "DNA 1": "CAATCTGAATTCCGGTCTCCC", "DNA 2": "TGGTGGCTACGACGGGATT"}, "B28": {"name": "GUGCAGA (DNA:RNA)", "RNA": "B1 RNA with C26U, A27G, G29A, U30G, U31A", "DNA 1": "CAATCTGAATTCCGGTCTCCC", "DNA 2": "TGGTGGCTACGACGGGATT"}, "B29": {"name": "GCGUGCA (DNA:RNA)", "RNA": "B1 RNA with A27G, C28U, U30C, U31A", "DNA 1": "CAATCTGAATTCCGGTCTCCC", "DNA 2": "TGGTGGCTACGACGGGATT"}, "B30": {"name": "UUGCAUC (DNA:RNA)", "RNA": "B1 RNA with G25U, C26U, A27G, G29A, U31C", "DNA 1": "CAATCTGAATTCCGGTCTCCC", "DNA 2": "TGGTGGCTACGACGGGATT"}, "B31": {"name": "GUGCAUA (DNA:RNA)", "RNA": "B1 RNA with C26U, A27G, G29A, U31A", "DNA 1": "CAATCTGAATTCCGGTCTCCC", "DNA 2": "TGGTGGCTACGACGGGATT"}, "B32": {"name": "UUGCGUC (DNA:RNA)", "RNA": "B1 RNA with G25U, C26U, A27G, U31C", "DNA 1": "CAATCTGAATTCCGGTCTCCC", "DNA 2": "TGGTGGCTACGACGGGATT"}, "B33": {"name": "GUUCAUC (DNA:RNA)", "RNA": "B1 RNA with C26U, A27U, G29A, U31C", "DNA 1": "CAATCTGAATTCCGGTCTCCC", "DNA 2": "TGGTGGCTACGACGGGATT"}, "B34": {"name": "UCUUGCA (DNA:RNA)", "RNA": "B1 RNA with G25U, A27U, C28U, U30C, U31A", "DNA 1": "CAATCTGAATTCCGGTCTCCC", "DNA 2": "TGGTGGCTACGACGGGATT"}, "B35": {"name": "GUGCAUC (DNA:RNA)", "RNA": "B1 RNA with C26U, A27G, G29A, U31C", "DNA 1": "CAATCTGAATTCCGGTCTCCC", "DNA 2": "TGGTGGCTACGACGGGATT"}}, "note": "Numbering of substitutions follows the chain as printed; changes in the protein carry UniProt numbers. In all, about 16,000 sequences were measured (“ka relative to ugcaugu”: median about 0.096, highest 2% from about 0.35 on). The entries come from a sample that favours the highest values as a whole."}
{"biological_target": "T1, RBFOX1 RRM RbFoxmut (Fox-RRM*) (Homo sapiens, UniProt Q9NWB1 109-208, R118D;E147R;N151S;E152T)", "T1 sequence": "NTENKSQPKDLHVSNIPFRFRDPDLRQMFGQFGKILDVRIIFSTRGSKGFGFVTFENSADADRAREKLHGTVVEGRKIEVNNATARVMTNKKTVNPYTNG", "assay": "EMSA; HiTS-Eq, 1 nM pool, 10 min; buffer printed only for the single-RNA assays: 10 mM Tris pH 7.5, 150 mM NaCl, 3.4 mM EDTA, 0.001% NP-40, 30 C", "settings": "tags: His6 N-terminal (pET28a); label: 5' 32P", "how_it_was_run": "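Relative association constants, normalised to the cognate motif, were derived by comparing read counts of each RNA species with those of the control reaction. The RNA sequenced was the free fraction, separated by 8% native PAGE after a 10 min equilibration in 50 µL of 1 nM 5′-radiolabelled RNA (7 randomized nucleotides) with increasing concentrations of purified wild-type or mutant RbFox RRM.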"}
{"binder": "B1", "binding signal": "0.318 KA relative to UGCAUGU"}
{"binder": "B2", "binding signal": "0.0786 KA relative to UGCAUGU"}
{"binder": "B3", "binding signal": "0.0562 KA relative to UGCAUGU"}
{"binder": "B4", "binding signal": "0.0695 KA relative to UGCAUGU"}
{"binder": "B5", "binding signal": "0.1 KA relative to UGCAUGU"}
{"binder": "B6", "binding signal": "0.0488 KA relative to UGCAUGU"}
{"binder": "B7", "binding signal": "0.0694 KA relative to UGCAUGU"}
{"binder": "B8", "binding signal": "0.0413 KA relative to UGCAUGU"}
{"binder": "B9", "binding signal": "0.142 KA relative to UGCAUGU"}
{"binder": "B10", "binding signal": "0.108 KA relative to UGCAUGU"}
{"binder": "B11", "binding signal": "0.0869 KA relative to UGCAUGU"}
{"binder": "B12", "binding signal": "0.0735 KA relative to UGCAUGU"}
{"binder": "B13", "binding signal": "0.325 KA relative to UGCAUGU"}
{"binder": "B14", "binding signal": "0.142 KA relative to UGCAUGU"}
{"binder": "B15", "binding signal": "0.402 KA relative to UGCAUGU"}
{"binder": "B16", "binding signal": "0.398 KA relative to UGCAUGU"}
{"binder": "B17", "binding signal": "0.13 KA relative to UGCAUGU"}
{"binder": "B18", "binding signal": "0.21 KA relative to UGCAUGU"}
{"binder": "B19", "binding signal": "0.253 KA relative to UGCAUGU"}
{"binder": "B20", "binding signal": "0.136 KA relative to UGCAUGU"}
{"binder": "B21", "binding signal": "0.0582 KA relative to UGCAUGU"}
{"binder": "B22", "binding signal": "0.0571 KA relative to UGCAUGU"}
{"binder": "B23", "binding signal": "0.103 KA relative to UGCAUGU"}
{"binder": "B24", "binding signal": "1.39 KA relative to UGCAUGU"}
{"binder": "B25", "binding signal": "0.108 KA relative to UGCAUGU"}
{"binder": "B26", "binding signal": "0.23 KA relative to UGCAUGU"}
{"binder": "B27", "binding signal": "0.909 KA relative to UGCAUGU"}
{"binder": "B28", "binding signal": "0.12 KA relative to UGCAUGU"}
{"binder": "B29", "binding signal": "0.225 KA relative to UGCAUGU"}
{"binder": "B30", "binding signal": "0.432 KA relative to UGCAUGU"}
{"binder": "B31", "binding signal": "0.153 KA relative to UGCAUGU"}
{"binder": "B32", "binding signal": "0.126 KA relative to UGCAUGU"}
{"binder": "B33", "binding signal": "0.0631 KA relative to UGCAUGU"}
{"binder": "B34", "binding signal": "0.205 KA relative to UGCAUGU"}
{"binder": "B35", "binding signal": "0.566 KA relative to UGCAUGU"}
